How the values were obtained:
Assay in all cases: log2 ratio of Biotin-Ahx-Ub-VS probe labelling (fragment/DMSO); higher = less target engagement (more negative = stronger competition), active = hit call of the paper (q ≤ 0.05, log2 ratio ≤ -1)
Conditions in all cases: compound concentration: 200 uM; treatment time: 3 h
USP34 = USP34 (UniProt Q70CQ2)
Procedure, shortened: (§1)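 The table lists average log2 ratios of fragment over vehicle, from an unpaired t-test on global-median-normalised Spectronaut label-free quantities. Proteins with ≥2 unique peptides were used. Samples were HEK293T lysate (495 µg) treated in triplicate with fragment at 200 µM or vehicle for 3 h, then with Biotin-Ahx-Ub-VS (0.5 µM final) for 1 h, with labelled DUBs NeutrAvidin-enriched and run by diaPASEF LC-MS/MS.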

USP36 = target: T1, USP36 (UniProt Q9P275)
T1 sequence (whole entry): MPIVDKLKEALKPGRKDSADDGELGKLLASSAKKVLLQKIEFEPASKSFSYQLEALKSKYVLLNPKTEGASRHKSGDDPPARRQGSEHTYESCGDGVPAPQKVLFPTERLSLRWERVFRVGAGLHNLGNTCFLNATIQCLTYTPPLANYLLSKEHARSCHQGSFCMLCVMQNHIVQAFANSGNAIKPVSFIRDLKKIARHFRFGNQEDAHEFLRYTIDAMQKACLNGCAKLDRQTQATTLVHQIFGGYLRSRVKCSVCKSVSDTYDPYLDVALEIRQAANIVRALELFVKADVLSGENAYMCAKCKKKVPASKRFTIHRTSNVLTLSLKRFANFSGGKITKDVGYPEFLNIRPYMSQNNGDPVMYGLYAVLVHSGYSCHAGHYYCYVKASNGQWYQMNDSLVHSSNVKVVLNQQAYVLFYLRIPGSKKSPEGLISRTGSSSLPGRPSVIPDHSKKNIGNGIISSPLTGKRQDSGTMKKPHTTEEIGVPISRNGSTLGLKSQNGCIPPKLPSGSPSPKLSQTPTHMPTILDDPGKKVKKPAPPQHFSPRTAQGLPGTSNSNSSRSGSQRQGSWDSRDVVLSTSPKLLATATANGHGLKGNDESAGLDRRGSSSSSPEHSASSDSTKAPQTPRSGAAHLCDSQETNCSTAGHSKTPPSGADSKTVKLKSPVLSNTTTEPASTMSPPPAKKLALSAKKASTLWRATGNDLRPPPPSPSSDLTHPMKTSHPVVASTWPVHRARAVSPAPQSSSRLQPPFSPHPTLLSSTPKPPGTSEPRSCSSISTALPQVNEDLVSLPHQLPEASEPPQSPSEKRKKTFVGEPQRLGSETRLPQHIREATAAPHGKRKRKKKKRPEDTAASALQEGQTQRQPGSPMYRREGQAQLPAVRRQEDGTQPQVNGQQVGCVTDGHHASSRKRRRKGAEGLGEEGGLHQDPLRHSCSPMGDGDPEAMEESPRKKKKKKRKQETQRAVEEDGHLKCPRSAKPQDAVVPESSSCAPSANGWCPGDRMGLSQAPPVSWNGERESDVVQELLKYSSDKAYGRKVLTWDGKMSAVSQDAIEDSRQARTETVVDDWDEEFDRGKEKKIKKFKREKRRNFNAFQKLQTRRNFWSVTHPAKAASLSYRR
Procedure, shortened: as §1

USP38 = target: T2, USP38 (UniProt Q8NB14)
T2 sequence (whole entry): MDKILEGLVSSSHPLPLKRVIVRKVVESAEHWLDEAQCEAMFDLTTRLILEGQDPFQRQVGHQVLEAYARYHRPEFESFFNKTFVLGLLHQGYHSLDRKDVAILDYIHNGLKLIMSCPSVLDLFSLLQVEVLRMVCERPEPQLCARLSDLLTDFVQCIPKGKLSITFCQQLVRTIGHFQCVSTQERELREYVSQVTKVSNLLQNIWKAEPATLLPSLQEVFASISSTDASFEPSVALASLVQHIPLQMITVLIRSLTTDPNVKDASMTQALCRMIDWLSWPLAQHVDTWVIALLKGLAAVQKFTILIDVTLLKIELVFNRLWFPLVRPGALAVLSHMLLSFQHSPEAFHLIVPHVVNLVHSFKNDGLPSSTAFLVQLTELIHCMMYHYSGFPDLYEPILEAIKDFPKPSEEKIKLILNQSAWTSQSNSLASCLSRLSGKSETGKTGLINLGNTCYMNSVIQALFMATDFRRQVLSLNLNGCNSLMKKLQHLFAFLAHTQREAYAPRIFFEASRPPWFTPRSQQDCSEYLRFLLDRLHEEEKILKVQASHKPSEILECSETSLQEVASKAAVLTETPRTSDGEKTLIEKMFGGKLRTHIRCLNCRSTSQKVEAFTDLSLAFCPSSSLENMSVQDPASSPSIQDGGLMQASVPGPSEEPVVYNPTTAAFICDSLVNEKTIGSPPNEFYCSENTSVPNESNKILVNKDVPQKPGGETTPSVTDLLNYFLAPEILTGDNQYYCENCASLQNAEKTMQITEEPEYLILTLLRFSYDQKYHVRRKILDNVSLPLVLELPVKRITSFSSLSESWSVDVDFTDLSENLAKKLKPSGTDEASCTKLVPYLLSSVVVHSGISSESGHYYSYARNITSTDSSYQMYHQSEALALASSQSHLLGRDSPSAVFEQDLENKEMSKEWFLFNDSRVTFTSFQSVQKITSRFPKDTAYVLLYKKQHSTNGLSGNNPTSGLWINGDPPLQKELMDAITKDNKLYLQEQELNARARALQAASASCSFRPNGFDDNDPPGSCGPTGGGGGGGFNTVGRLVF
Procedure, shortened: as §1

USP39 = target: T3, USP39 (UniProt Q53GS9)
T3 sequence (whole entry): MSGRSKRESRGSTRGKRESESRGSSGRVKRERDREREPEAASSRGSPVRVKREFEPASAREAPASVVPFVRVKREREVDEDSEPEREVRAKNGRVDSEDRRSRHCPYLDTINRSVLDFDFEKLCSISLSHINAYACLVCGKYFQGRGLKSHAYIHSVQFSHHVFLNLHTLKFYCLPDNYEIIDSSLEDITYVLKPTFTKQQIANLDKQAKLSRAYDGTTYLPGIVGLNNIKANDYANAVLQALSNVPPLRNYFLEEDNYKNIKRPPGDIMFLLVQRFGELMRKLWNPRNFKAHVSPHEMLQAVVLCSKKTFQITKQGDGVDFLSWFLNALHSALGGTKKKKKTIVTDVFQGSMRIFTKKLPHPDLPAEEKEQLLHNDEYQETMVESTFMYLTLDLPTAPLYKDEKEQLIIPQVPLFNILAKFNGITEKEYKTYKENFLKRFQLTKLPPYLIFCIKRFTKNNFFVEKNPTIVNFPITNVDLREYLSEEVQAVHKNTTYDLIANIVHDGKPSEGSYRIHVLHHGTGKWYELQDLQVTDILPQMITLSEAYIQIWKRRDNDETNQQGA
Procedure, shortened: as §1

USP4 = target: T4, USP4 (UniProt Q13107)
T4 sequence (whole entry): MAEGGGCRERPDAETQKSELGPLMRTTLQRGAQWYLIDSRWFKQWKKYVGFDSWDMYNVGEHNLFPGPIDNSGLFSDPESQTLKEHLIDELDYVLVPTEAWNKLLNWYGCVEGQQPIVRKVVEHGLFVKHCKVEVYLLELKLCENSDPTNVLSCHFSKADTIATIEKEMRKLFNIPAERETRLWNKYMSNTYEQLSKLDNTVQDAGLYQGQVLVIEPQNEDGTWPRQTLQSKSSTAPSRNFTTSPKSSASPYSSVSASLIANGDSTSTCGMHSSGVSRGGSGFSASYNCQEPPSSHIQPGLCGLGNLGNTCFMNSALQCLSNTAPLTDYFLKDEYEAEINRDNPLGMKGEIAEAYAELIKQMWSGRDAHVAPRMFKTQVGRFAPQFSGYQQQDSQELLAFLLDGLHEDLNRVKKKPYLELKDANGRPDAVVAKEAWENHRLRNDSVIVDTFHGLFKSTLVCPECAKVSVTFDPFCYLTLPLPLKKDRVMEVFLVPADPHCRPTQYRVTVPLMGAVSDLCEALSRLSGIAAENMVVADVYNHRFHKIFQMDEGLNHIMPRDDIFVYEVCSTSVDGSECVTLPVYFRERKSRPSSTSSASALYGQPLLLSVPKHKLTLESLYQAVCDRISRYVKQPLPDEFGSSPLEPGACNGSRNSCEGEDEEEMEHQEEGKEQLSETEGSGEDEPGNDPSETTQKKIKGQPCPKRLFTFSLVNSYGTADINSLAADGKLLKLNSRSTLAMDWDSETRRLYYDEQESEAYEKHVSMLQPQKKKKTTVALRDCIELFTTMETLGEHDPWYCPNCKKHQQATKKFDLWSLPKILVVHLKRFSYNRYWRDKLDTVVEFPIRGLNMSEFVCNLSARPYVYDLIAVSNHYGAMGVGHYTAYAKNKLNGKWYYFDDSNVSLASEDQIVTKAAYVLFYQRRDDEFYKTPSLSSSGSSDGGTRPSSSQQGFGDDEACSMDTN
Procedure, shortened: as §1

Measured: log2 ratio of Biotin-Ahx-Ub-VS probe labelling

Sequence of USP34 (Q70CQ2 whole entry, the tested form may be a part): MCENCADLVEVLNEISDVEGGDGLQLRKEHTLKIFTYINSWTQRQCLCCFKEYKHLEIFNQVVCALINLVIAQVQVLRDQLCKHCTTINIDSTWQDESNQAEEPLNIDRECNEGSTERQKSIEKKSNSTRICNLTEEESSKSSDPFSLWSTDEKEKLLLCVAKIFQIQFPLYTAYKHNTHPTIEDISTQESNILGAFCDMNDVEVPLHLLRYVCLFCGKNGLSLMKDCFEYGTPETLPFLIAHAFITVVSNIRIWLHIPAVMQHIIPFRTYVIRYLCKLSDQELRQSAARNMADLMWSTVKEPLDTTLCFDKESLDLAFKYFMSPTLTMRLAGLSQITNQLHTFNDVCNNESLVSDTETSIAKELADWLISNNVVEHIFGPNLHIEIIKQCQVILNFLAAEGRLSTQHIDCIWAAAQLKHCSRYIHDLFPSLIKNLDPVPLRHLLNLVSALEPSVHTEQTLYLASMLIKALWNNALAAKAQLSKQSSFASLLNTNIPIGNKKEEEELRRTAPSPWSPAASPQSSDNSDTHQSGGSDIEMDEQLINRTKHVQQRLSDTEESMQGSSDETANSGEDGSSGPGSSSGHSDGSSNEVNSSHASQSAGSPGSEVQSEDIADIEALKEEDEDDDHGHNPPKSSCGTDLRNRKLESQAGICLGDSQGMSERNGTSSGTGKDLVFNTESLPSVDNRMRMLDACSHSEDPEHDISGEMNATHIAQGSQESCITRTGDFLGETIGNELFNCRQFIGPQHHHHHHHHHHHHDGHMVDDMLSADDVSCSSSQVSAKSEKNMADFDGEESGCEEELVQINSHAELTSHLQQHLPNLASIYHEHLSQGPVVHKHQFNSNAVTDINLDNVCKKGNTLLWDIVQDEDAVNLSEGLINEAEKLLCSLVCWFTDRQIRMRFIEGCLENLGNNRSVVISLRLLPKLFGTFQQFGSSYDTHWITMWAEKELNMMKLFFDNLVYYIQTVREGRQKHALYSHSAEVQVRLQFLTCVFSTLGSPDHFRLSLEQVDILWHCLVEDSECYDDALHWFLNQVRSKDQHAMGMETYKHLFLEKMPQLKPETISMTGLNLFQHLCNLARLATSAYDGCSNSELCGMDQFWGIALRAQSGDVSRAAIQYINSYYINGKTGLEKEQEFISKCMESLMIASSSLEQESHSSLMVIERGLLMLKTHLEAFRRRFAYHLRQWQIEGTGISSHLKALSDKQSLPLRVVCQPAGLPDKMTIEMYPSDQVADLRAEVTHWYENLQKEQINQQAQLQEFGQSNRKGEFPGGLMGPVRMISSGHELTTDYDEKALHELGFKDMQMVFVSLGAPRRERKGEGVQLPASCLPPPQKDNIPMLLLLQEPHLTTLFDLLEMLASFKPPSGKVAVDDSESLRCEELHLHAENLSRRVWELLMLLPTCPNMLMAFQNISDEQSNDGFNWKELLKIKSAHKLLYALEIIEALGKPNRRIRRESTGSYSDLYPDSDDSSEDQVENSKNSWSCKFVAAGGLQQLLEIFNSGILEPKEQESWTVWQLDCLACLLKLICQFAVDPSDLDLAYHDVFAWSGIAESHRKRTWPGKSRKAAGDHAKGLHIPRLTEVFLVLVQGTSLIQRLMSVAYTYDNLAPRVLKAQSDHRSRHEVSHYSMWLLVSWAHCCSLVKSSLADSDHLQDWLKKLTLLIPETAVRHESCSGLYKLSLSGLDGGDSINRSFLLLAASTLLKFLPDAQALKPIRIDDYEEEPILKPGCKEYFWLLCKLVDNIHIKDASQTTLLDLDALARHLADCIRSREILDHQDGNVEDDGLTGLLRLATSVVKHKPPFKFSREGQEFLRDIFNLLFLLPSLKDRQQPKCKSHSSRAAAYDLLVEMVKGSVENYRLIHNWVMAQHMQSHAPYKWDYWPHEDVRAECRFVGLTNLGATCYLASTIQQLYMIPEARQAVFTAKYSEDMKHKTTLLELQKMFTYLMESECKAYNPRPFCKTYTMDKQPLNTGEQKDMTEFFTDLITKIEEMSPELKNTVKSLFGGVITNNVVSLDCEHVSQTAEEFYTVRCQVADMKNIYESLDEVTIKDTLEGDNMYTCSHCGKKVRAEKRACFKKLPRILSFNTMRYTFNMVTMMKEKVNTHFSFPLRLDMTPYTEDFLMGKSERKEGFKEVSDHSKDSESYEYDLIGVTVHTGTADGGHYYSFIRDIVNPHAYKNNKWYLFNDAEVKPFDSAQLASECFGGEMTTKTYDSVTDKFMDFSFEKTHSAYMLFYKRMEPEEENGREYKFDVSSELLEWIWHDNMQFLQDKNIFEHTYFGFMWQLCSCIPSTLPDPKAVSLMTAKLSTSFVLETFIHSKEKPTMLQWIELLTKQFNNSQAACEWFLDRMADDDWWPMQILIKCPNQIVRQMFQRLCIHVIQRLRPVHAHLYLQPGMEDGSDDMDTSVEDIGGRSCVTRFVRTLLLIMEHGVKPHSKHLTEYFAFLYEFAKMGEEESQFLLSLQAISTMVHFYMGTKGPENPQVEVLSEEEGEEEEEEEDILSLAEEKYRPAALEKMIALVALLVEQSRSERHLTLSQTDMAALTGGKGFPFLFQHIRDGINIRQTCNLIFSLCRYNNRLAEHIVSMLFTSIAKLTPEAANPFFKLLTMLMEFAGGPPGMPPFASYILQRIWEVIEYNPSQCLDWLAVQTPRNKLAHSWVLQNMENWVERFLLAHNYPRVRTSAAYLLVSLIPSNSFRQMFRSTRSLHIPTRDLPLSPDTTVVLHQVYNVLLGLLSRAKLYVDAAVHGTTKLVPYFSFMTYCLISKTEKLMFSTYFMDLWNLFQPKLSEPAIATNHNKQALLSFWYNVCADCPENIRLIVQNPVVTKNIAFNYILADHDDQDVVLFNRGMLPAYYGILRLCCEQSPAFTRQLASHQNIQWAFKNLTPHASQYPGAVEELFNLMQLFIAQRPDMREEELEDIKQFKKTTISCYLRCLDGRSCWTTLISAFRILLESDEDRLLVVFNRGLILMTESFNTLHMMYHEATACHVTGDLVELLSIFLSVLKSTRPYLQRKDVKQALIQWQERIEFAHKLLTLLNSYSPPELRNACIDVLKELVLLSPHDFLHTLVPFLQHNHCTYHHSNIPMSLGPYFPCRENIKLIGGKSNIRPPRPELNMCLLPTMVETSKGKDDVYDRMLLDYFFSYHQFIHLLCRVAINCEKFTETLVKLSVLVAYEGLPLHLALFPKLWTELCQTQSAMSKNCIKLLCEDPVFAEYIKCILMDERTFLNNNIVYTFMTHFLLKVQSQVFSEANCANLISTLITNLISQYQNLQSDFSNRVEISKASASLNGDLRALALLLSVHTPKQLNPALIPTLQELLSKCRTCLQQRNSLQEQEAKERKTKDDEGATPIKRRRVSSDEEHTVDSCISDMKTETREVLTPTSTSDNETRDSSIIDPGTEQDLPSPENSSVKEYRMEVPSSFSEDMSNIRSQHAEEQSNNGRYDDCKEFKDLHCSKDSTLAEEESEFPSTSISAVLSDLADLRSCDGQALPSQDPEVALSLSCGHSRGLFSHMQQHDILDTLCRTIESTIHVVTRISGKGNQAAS

O=C(CCl)N(C1=CCCCC1)C1CC1
inactive: USP34 -0.0141 | USP36 -0.116 | USP38 -0.172 | USP39 -0.177 | USP4 0.0249

Source: the supplement of paper PMC11732987, “Enantioselective OTUD7B fragment discovery through chemoproteomics screening and high-throughput optimisation” (Communications Chemistry, 2025)
